T cruzi growth-1 = T. cruzi intracellular proliferation inhibitors, primary screen, cell-based, beta-gal Tulahuen parasites, NIH3T3 host, luminescence; T. cruzi beta-gal in NIH3T3, GalScreen luminescence, 90 h; inhibition, % at 8.34 µM; 5.9% of 77,000 active;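 active = mean inhibition above about 93%, with at least 55% of replicates each passing it, limit read from the data, passing the limit was not always enough; inconclusive = only one of those two conditions holds; inactive = neither condition holds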
Pf Dd2 inh = P. falciparum Dd2 growth inhibitors, primary screen, SYBR Green fluorescence, single dose replicates. activity change, % at 10 µM. 72 h; active compounds read low. 2.3% of 94,000 active; in the data active = activity change below about -80%; inconclusive = no clear call, values can overlap the other calls
C diff growth = C. difficile growth inhibitors, primary screen, HTS | Clostridium difficile clinical isolate growth, OD600, 24 h; active compounds read low | growth activity, negative = inhibition, % at 16 µg/mL (by protocol) | 0.25% of 86,000 active | AID 1259249, 2017;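 active = mean growth activity at or below -80% and every replicate also at or below -80%; inconclusive = mean at or below -80% but some replicate above -80%; inactive = mean growth activity above -80%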;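 note: 0% = DMSO wells and -100% = levofloxacin 16 µg/mL wells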
T cruzi growth-2 = T. cruzi intracellular proliferation inhibitors, confirmation, cell-based, NIH3T3 host, beta-gal parasite, luminescence, cherry-pick; shares compounds with T cruzi growth-1; T. cruzi beta-gal in NIH3T3, GalScreen luminescence, 90 h; inhibition, % at 8.35 µM; 72% of 5,600 active; AID 651739, 2012;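 active = mean replicate inhibition above about 95% and at least 55% of replicates individually reaching it, limit read from the data; inconclusive = only one of the two criteria is met; inactive = neither criterion is met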
T cruzi growth-3 = inhibitors of intracellular T. cruzi replication, confirmation, NIH3T3 host cells, beta-gal parasites, cherry-pick, set 2 | shares compounds with T cruzi growth-1 | AID 651740, 2012 | T. cruzi beta-gal in NIH3T3, GalScreen luminescence, 90 h | 21% of 5,600 active | inhibition, % at 2.09 µM;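 active = mean inhibition above about 95%, with at least 55% of replicates also reaching it, limit read from the data; inconclusive = meets just one of the two conditions; inactive = meets neither condition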;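 note: plate controls were neutral control median for no effect and positive control median for full effect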
NIH3T3 tox = cytotoxicity in mouse NIH/3T3 fibroblasts, confirmation, cytotoxicity control for T. cruzi proliferation inhibitor project, cell-based, cherry-pick, single point | NIH/3T3 viability, CellTiter-Glo ATP luminescence, 90 h | 14% of 5,600 active | cytotoxicity (signal decrease), % at 8.35 µM | shares compounds with T cruzi growth-1 | AID 651742, 2012;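 active = mean signal decrease across replicates above about 35% based on untreated-well scatter, with enough replicates individually passing, limit read from the data; inconclusive = no rule stated though some were filed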;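 note: 0% = median of neutral control wells and 100% = median of positive control wells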
3T3 cytotox 2 = NIH/3T3 fibroblast cytotoxicity, confirmation, cytotoxicity control, cell-based, cherry-pick, single point, set 2; shares compounds with T cruzi growth-1; NIH/3T3 viability, CellTiter-Glo ATP luminescence, 90 h; inhibition, % at 24.9 µM; 56% of 5,600 active;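 active = mean loss of cell viability signal at or above a set limit, and enough replicates individually reaching it; inconclusive = meets only the mean limit or only the replicate share; inactive = meets neither condition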;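 note: 0% = median of neutral control wells and 100% = median of positive control wells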
* marks the source's active call; other numbers are inactive results; u = inconclusive; x = no result given. Hits are enriched below; roughly 6.7% of the tested compounds scored in any of these assays.

SMILES	T cruzi growth-1	Pf Dd2 inh	C diff growth	T cruzi growth-2	T cruzi growth-3	NIH3T3 tox	3T3 cytotox 2
COc1ccc(NC(=O)N2CCCCN3[C@@H](CO)[C@H](c4ccc(C#Cc5ccccn5)cc4)[C@@H]3C2)cc1	103*	-85*	7	110*	109*	-24	-7
CNC(=O)C[C@H]1CC[C@@H]2[C@H](COc3ccc(NC(=O)c4cc(C)on4)cc3C(=O)N2C)O1	25	1	2	x	x	x	x
O=S(=O)(c1ccccc1)N1CC[C@H]2[C@H](CO)Nc3ccc(C#Cc4cccc(F)c4)cc3[C@H]21	x	-62	45	x	x	x	x
CN1c2ccc(Br)cc2[C@H]2[C@H](CCN2C(=O)Nc2ccc(F)cc2)[C@H]1CO	72	-52	2	x	x	x	x
OC[C@H]1[C@H](c2ccc(-c3ccccc3F)cc2)[C@@H]2CN(Cc3cccnc3)CCCCN12	33	-40	3	x	x	x	x
COCC(=O)N(C)C[C@H]1Oc2ncc(C#C[C@@H](C)O)cc2C(=O)N([C@@H](C)CO)C[C@H]1C	10	x	-1	x	x	x	x
CN1c2ccc(Br)cc2[C@@H]2[C@@H](CCN2S(=O)(=O)c2cccc(F)c2)[C@H]1CO	u	29	-3	106*	28	15	35*
Cc1cccc(S(=O)(=O)N(C)C[C@@H]2OCc3ccccc3-c3c(n(C)c4ccccc34)C(=O)N([C@@H](C)CO)C[C@@H]2C)c1	100*	-86*	x	103*	87	-9	80*
CN(C)C(=O)c1ccc(-c2ccc([C@@H]3[C@@H](CO)N(C(=O)C4CC4)[C@H]3C#N)cc2)cc1	67	-14	1	x	x	x	x
Cc1ccccc1S(=O)(=O)N1CC[C@@H]2[C@H]1c1cc(-c3cccc(C#N)c3)ccc1N[C@@H]2CO	24	4	1	x	x	x	x
C/C=C/c1ccc([C@H]2[C@@H](C#N)N(c3ncc(CC)s3)[C@H]2CO)cc1	101*	8	0	106*	100*	2	18
CC(C)NC(=O)N(C)C[C@H]1OCCCC[C@H](C)Oc2ccc(NC(=O)Nc3ccc(C(F)(F)F)cc3)cc2C(=O)N([C@@H](C)CO)C[C@H]1C	49	-33	9	x	x	x	x
C[C@@H]1CN([C@@H](C)CO)C(=O)c2cccc(NC(=O)c3ccncc3)c2O[C@H]1CN(C)Cc1ccncc1	61	-5	-2	x	x	x	x
O=C(Nc1ccc(F)cc1)N1CCCCN2[C@H](CO)[C@@H](c3ccc(C4=CCCCC4)cc3)[C@H]2C1	73	-51	42	x	x	x	x
CN1c2ccc(-c3cccc(C#N)c3)cc2[C@H]2[C@H](CCN2C(=O)CN2CCOCC2)[C@@H]1CO	57	-65	-6	x	x	x	x
C[C@@H]1CN([C@H](C)CO)C(=O)Cc2cc(NC(=O)c3ccncc3)ccc2O[C@@H]1CN(C)Cc1ccc(C(=O)Nc2ccccc2N)cc1	x	-75	6	x	x	x	x
C[C@@H]1CN([C@@H](C)CO)C(=O)c2cc(NC(=O)C3CCCCC3)ccc2O[C@@H]1CN(C)Cc1ccc(-c2ccccc2)cc1	u	3	x	104*	83	24	80*
C[C@@H]1CCCCO[C@@H](CN(C)Cc2ccc(C(F)(F)F)cc2)[C@H](C)CN([C@H](C)CO)C(=O)c2cc(NC(=O)Nc3ccc(F)cc3)ccc2O1	110*	9	x	92	108*	10	57*
COc1ccc(S(=O)(=O)N(C)C[C@@H]2Oc3cc(-c4cccc(F)c4)ccc3S(=O)(=O)N([C@@H](C)CO)C[C@@H]2C)cc1	x	-69	8	x	x	x	x
C/C=C/c1ccc2c(c1)O[C@@H](CN(C)S(=O)(=O)c1ccc(C)cc1)[C@@H](C)CN([C@@H](C)CO)S2(=O)=O	98*	-51	-1	108*	88	16	43*
C[C@H]1CN([C@@H](C)CO)S(=O)(=O)c2ccc(-c3cccc(F)c3)cc2O[C@H]1CN(C)C(=O)Nc1cc(F)ccc1F	112*	-54	6	105*	102*	63*	42*
C[C@@H]1CCCCO[C@H](CN(C)Cc2ccncc2)[C@H](C)CN([C@H](C)CO)C(=O)c2cc(NC(=O)Nc3ccc(F)cc3)ccc2O1	68	-47	2	x	x	x	x
COc1cccc(-c2ccc3c(c2)[C@H]2[C@H](CCN2C(=O)C2CC2)[C@H](CO)N3)c1	x	-58	-18	x	x	x	x
C[C@@H]1CN([C@H](C)CO)C(=O)c2cccc(NC(=O)Nc3ccc4c(c3)OCO4)c2O[C@H]1CN(C)Cc1ccc(Cl)c(Cl)c1	u	-43	x	101*	80	21	25*
C[C@H]1CCCCO[C@@H](CN(C)CC2CCCCC2)[C@@H](C)CN([C@@H](C)CO)C(=O)c2cc(NC(=O)NC3CCCCC3)ccc2O1	71	-50	x	x	x	x	x
SMILES	T cruzi growth-1	Pf Dd2 inh	C diff growth	T cruzi growth-2	T cruzi growth-3	NIH3T3 tox	3T3 cytotox 2
C[C@@H]1CN([C@@H](C)CO)S(=O)(=O)c2ccc(C3=CCCC3)cc2O[C@@H]1CN(C)C(=O)C1CCOCC1	65	-1	-3	x	x	x	x
C[C@H]1CN([C@@H](C)CO)S(=O)(=O)c2ccc(C#CCC3CCCC3)cc2O[C@H]1CN(C)C(=O)CC1CC1	122*	-54	21	u	85	-4	104*
C[C@@H]1CCCCO[C@H](CN(C)S(=O)(=O)c2ccccc2)[C@H](C)CN([C@@H](C)CO)C(=O)c2cc(NS(=O)(=O)c3ccc(Cl)cc3)ccc2O1	118*	-15	-16	92	88	-4	-10
C[C@@H]1CN([C@@H](C)CO)C(=O)c2cc(C#CCC3CCCC3)cnc2O[C@H]1CN(C)Cc1ccccn1	110*	-50	-34	105*	47	2	104*
C[C@H]1CN([C@@H](C)CO)C(=O)c2cc(NC(=O)NC3CCCCC3)ccc2O[C@@H]1CN(C)Cc1ccccc1	3	-7	-8	x	x	x	x
Cc1ccc(S(=O)(=O)N(C)C[C@@H]2Oc3c(NC(=O)Nc4ccc(F)cc4)cccc3C(=O)N([C@H](C)CO)C[C@@H]2C)cc1	-123	-34	12	x	x	x	x
C[C@H]1CN([C@@H](C)CO)C(=O)c2cc(C#Cc3cccnc3)cnc2O[C@H]1CN(C)C(=O)CC1CC1	64	-11	-10	x	x	x	x
CC(=O)N1C[C@H]2[C@@H](c3ccccc31)[C@H](CO)N2C(=O)CC1CC1	-20	7	-5	x	x	x	x
CCCN1[C@@H]2c3ccc(-c4ccccc4)c(=O)n3C[C@@H]2[C@@H](CO)[C@@H]1C(=O)NCCc1cn(C)cn1	87	-14	4	x	x	x	x

Compound activity deposited in PubChem BioAssay by Broad Institute.
